Source: PubChem
The list is not random: actives were taken first. Their share in the collection is about 7.2%.
A1 inh – inhibitors of the anti-apoptotic protein A1, read as caspase activation; caspase activation, % (no concentration beside the values); actives 0.066% (n = 330,000); AID 2462; MEF A1-2A-BIM cells, Caspase-Glo 3/7 luminescence, 3 h; percent of clofoctol response, vehicle zero;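 active = over half of replicate activation scores above 10%, or exactly half above 10 with the replicate mean above 10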
AHR activator – activators of human aryl hydrocarbon receptor | P35869 | activation, % at 5 µM | AHR-responsive luciferase reporter cells, luminescence | actives 2.5% (n = 320,000); in the data active = activation above about 47%;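 note: 0% = vehicle wells and 100% = reference agonist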
Efflux pump mplx – blocks antifungal efflux pumps in multiplex yeast assay; S. cerevisiae Candida pump triplex, Nile Red efflux; inhibition, % at 10 µM; actives 0.44% (n = 330,000); AID 485275;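 active = plate passing quality check with inhibition over a set limit, or well fluorescence over plate mean plus 4 SD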;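 note: Nile Red retained in pooled yeast measured as flow cytometry median fluorescence; 0% = buffer negative control and 100% = Enniatin B positive control; higher means more Nile Red kept so more efflux inhibition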
VLA-4 inh – inhibition in a human VLA-4 binding assay; P13612; VLA-4 expressing cells, ligand binding flow cytometry; inhibition, % (about 7 µM as worked out from the volumes in the protocol); actives 0.2% (n = 330,000); in the data active = inhibition above about 50%
ALR inh – human ALR oxidase inhibition via reduced H2O2; P55789; purified ALR, DTT oxidation, H2O2 HRP-luminol luminescence; inhibition, % (no concentration beside the values); actives 3.8% (n = 290,000); AID 485317;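 active = mean replicate inhibition above about 79%, with every replicate also reaching it, limit read from the data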
Target sequence (P55789 whole entry, looked up): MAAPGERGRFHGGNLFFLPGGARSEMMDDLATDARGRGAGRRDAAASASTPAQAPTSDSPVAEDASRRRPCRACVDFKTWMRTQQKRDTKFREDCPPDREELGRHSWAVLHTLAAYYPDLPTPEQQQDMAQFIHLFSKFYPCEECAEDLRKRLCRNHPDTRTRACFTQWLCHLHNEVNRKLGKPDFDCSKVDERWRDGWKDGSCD
SUMO Mot1 rescue – SUMOylation pathway inhibition by Mot1-301 growth rescue | growth rescue, % at 18.8 µM | actives 1% (n = 320,000) | S. cerevisiae Mot1-301 growth rescue, ATP luminescence, 38.5C; percent above DMSO median, 100 means doubled;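 active = every valid replicate shows activation above 250% relative to neutral control wells; inactive = the rest, any valid replicate at or below 250%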;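 note: OY570 slx delta 5 strain wells were the positive control but not used for scaling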
VLA-4 allo CP – confirmation of allosteric modulators of human VLA-4 integrin | inhibition, % at 6.7 µM | U937 cells, HUTS-21 LIBS mAb binding, flow cytometry; LDV ligand present at threefold Kd | shares compounds with VLA-4 inh | actives 2% (n = 1,300); in the data active = inhibition above about 40%;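 note: 0% = ligand without compound and 100% = no ligand background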
An asterisk follows results filed as active; ? = inconclusive; / = not tested or not shown; ! = a repeat was not active.

SMILES	A1 inh	AHR activator	Efflux pump mplx	VLA-4 inh	ALR inh	SUMO Mot1 rescue	VLA-4 allo CP
CC1CCC(NC(=O)Cn2c(=O)oc3ccccc32)CC1 (stereo not given)	0	4	0	-15	2	36	0
O=C1NC(=O)/C(=C/c2cccc(O)c2)N1	1	5	0	47	2	312	-3
CCC1CCCN1Cn1cnc2c([nH]c3ccc(OC)cc32)c1=O (stereo not given)	0	3	0	4	-6	-15	-13
COc1ccc(-c2noc(C3CCCN(C(=O)Nc4ccccc4F)C3)n2)cc1 (stereo not given)	0	6	0	-10	/	9	/
CC(C)(C)OC(=O)N/N=C/c1ccc(Br)cc1	1	19	0	50*	-3	-2	0
CCOc1ccc(S(=O)(=O)Nc2ccccc2C(=O)N(C)C2CCN(C)CC2)cc1	1	0	0	50*	/	0	-10
c1ccc(-c2sc3ccccc3c2-c2ccc(OCCN3CCCCC3)cc2)cc1	?	0	0	17	0	0	-8
CCN(C[C@H]1N[C@@](Cc2ccccc2)(C(=O)OC)[C@H]2C(=O)N(Cc3ccccc3)C(=O)[C@@H]12)S(=O)(=O)c1ccc(-c2ccccc2)cc1	-1	0	0	-27	/	4	-5
CCOc1ccc(NC(=O)C2CCN(S(=O)(=O)c3ccc4c(c3)C(C)(C)C(=O)N4C)CC2)cc1	1	1	1	-2	1	-5	1
CCn1cc(C(=O)N[C@@H](CCSC)C(=O)NCCCO)c(=O)c2cc3c(cc21)OCO3	0	1	0	40	/	-9	4
O=C(CNS(=O)(=O)c1ccc(Br)cc1)OCc1cc(=O)n2cc(Br)ccc2n1	-1	3	0	46	-3	-4	-15
CCCCCCCCNC(=O)/C(C#N)=C/c1ccc(SC)cc1	2	-2	0	0	-1	0	0
Cc1ccccc1C(=O)N1CCC(C(=O)Nc2ccccn2)CC1	0	1	0	51*	/	-6	-1
COC(=O)CN1C2(C#N)CCCCC2CC2CCCCC21C#N (stereo not given)	0	0	0	1	14	17	/
Cc1ccc(C(=O)Nc2cccc(N3C(=O)C4CCC(C)CC4C3=O)c2)cc1 (stereo not given)	-2	6	0	11	1	-19	/
O=C(NCc1cccc(Cl)c1)c1ccc(S(=O)(=O)Nc2cccc(C(F)(F)F)c2)cc1	0	8	0	-7	1	-6	/
CCCCc1ccc(-n2c(Cc3cccs3)n[nH]c2=S)cc1	-1	2	0	55*	35	-8	4
Nc1sc2c(c1C(=O)NC1CC1)CCCC2	0	4	0	-38	9	13	/
CN(C)S(=O)(=O)N1CCc2ccccc21	0	18	0	1	-4	-22	/
CC1CCCN(C(=O)c2ccc3c(c2)OCCO3)C1 (stereo not given)	2	3	0	50*	/	-16	-6
CCNC(=O)COC(=O)c1cc(S(=O)(=O)N2CCCc3ccccc32)ccc1Cl	0	1	0	7	-2	4	-3
O=C(CSCc1cccc(Br)c1)N=Nc1c(O)[nH]c2ccccc12	1	29	0	57*	/	-4	-15
CCOc1ccccc1C(=O)OCC(=O)Nc1ccc(OC(F)F)cc1	0	0	0	7	/	1	/
CC(C)C[C@@H](CN=[N+]=[N-])N1CCN(Cc2ccccc2)CCC1=O	1	3	0	-11	-3	-1	/
Clc1ccc(CSc2nncn2-c2ccccn2)cc1	0	-1	0	60*	-6	1	2
SMILES	A1 inh	AHR activator	Efflux pump mplx	VLA-4 inh	ALR inh	SUMO Mot1 rescue	VLA-4 allo CP
C=CCNc1nc(C(F)(F)F)nc2c1nnn2Cc1ccccc1Cl	0	-1	0	70*	-1	-11	-9
COc1cccc(CNC(=O)Cn2c(=O)oc3ccccc32)c1OC	-1	-1	0	38	/	-15	-5
O=C1CCC(C(=O)N2CCCC(Nc3ccc(F)cc3)C2)=NN1 (stereo not given)	2	-1	0	10	82*	2	/
O=C(N/N=C\c1ccc(CNS(=O)(=O)c2ccccc2)o1)C(=O)Nc1ccc(F)cc1	-1	5	0	10	-31	-4	/
CCOC(=O)c1c(NC(=O)COC(=O)c2cnccn2)sc(C)c1C	0	0	0	7	52	-20	/
Cc1ccc2nc(-c3ccc(SCC(=O)Nc4nnc(C)s4)nc3)[nH]c2c1	0	42	1	-2	/	179	/
O=c1c(-c2ccc(F)cc2)[n+]([O-])c2ccccc2n1OCc1ccccn1	0	-1	0	13	10	112	/
CCOc1ccc(/C=C(\C#N)C(=O)NCC2CCCO2)cc1OCC (stereo not given)	1	3	0	13	-2	-8	/
O=C(NCCCNc1ccc(C(F)(F)F)cc1[N+](=O)[O-])c1cc(F)c(F)cc1Cl	1	5	0	94*	-49	179	12
c1ccc(-c2nnc(CN3CCCCC3)o2)cc1	0	3	0	45	1	-14	-12
Cc1ccc(CN2CCC(n3nccc3NC(=O)CCOc3ccccc3)CC2)cc1C	-1	0	0	106*	-43	14	2
CCOc1cccc(C2CC(=O)Nc3cc(OC)c(OC)cc32)c1 (stereo not given)	0	4	0	51*	1	5	8
Cc1ccc(C)c(N2CCN(C(=O)c3ccc4nc(N5CCOCC5)sc4c3)CC2)c1	0	7	0	4	4	-5	-1
O=[N+]([O-])c1ccccc1S(=O)(=O)Nc1ccc(S(=O)(=O)N2CCCC2)cc1	0	0	0	2	-5	2	/
COc1ccc(CNCC(=O)Nc2cc(C)nn2-c2nc(C)cc(C)n2)cc1OC	0	3	0	4	-3	63	/
Cc1cc(C)cc(NC(=O)C(OC(=O)c2cc[n+]([O-])cc2)c2ccccc2)c1 (stereo not given)	0	1	0	12	0	16	/
COc1ccc(S(=O)(=O)N(C)CC(=O)NCc2ccccc2)cc1OC	2	3	0	15	-3	17	-1
